Records with an inconclusive call do not appear. Activity calls are given as the source filed them. Rule for the calls, unless noted: active = hit-call score of the fitted dose curve at least 0.9, where 1 is the maximum; inactive = score below 0.9.

Assay [1] can be described thus: ATG_PBREM_CIS: Attagene CIS-FACTORIAL HepG2 Assay for human Phenobarbital-responsive Enhancer Module (PBREM) (AID 2282955). The conditions noted are these: HepG2 PBREM cis-reporter, Attagene multiplexed transcription; actives raise or lower the signal. In a few lines: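 HepG2 cells transiently transfected with multiple cis-regulated reporter units measure endogenous transcription factor activity; 24 h compound exposure. Reporter mRNA quantified by RT-PCR, fluorescent labelling, HpaI digestion and capillary electrophoresis; bidirectional fit versus DMSO.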

For assay [2], the target named is Paired box protein Pax-6 (Homo sapiens) (UniProt P26367). Description: ATG_Pax6_CIS: Attagene CIS-FACTORIAL HepG2 Assay for human Paired Box 6 (PAX6) (AID 2282956). The conditions noted are these: HepG2 CIS-FACTORIAL PAX6 reporter transcription, RNA readout; actives raise or lower the signal. In a few lines:
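HepG2 cells transiently transfected with cis-promoter-driven multiplexed reporter units sensing endogenous transcription factor activity; 24 h chemical exposure. Reporter mRNA quantified by RT-PCR, 6-FAM labelling, HpaI digestion and capillary electrophoresis; bidirectional fit versus DMSO baseline.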

Assay [3] in a line: ATG_PXRE_CIS: Attagene CIS-FACTORIAL HepG2 Assay for human Pregnane X Receptor Element (PXRE) (AID 2282957). The conditions noted are these: HepG2 Attagene CIS-FACTORIAL PXRE reporter, mRNA; actives raise or lower the signal. In a few lines: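 Transfect HepG2 with MRTUs (cis promoter elements); dose chemical, incubate 24 h; isolate RNA, RT with oligo(dT), PCR, 6-FAM label, HpaI cut, CE. Gain/loss fit vs DMSO.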

Assay [4] in a line: ATG_PPRE_CIS: Attagene CIS-FACTORIAL HepG2 Assay for human Peroxisome Proliferator-activated Response Element (PPRE) (AID 2282958). The conditions noted are these: HepG2 PPRE cis-element reporter, Attagene transcription factor profiling; actives raise or lower the signal. In short, it runs like this: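 HepG2 cells are transiently transfected with multiplexed cis-promoter reporter units to report endogenous PPAR activity. After 24 h dosing, reporter mRNA is read by RT-PCR and capillary electrophoresis. Fitting is bidirectional against DMSO.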

Assay [5] in a line: ATG_RORE_CIS: Attagene CIS-FACTORIAL HepG2 Assay for human RAR-related Orphan Receptor Element (RORE) (AID 2282959). The conditions noted are these: HepG2 Attagene cis-factorial RORE reporter, mRNA; actives raise or lower the signal. In a few lines:
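HepG2 cells carrying transiently transfected cis-regulated reporter units; RORE-driven reporter mRNA quantified 24 h post-dosing by RT-PCR, 6-FAM primer extension, HpaI digestion and capillary electrophoresis. Bidirectional fit versus DMSO.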

The target in assay [6] is Transcription factor Sp1 (Homo sapiens) (UniProt P08047). As to the kind of experiment: ATG_Sp1_CIS: Attagene CIS-FACTORIAL HepG2 Assay for human Specificity Protein 1 (Sp1) (AID 2282961). The conditions noted are these: HepG2 Sp1 cis-reporter transcription, actives raise or lower the signal. In a few lines:
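HepG2 cells transiently transfected with multiplexed cis-regulated reporter constructs, chemical exposure 24 h. Reporter mRNA quantified by RT-PCR with capillary electrophoresis; bidirectional fit relative to DMSO.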

A short description of assay [7]: ATG_SREBP_CIS: Attagene CIS-FACTORIAL HepG2 Assay for human Sterol Regulatory Element Binding (SREBP) (AID 2282962). The conditions noted are these: HepG2 Attagene cis-factorial SREBP reporter, mRNA; actives raise or lower the signal. In a few lines: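 HepG2 cells transiently transfected with multiplexed cis-promoter reporter units sensing endogenous transcription factors; reporter mRNA measured 24 h after dosing by RT-PCR, 6-FAM labeling, HpaI digestion and capillary electrophoresis. Bidirectional fit versus DMSO.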

The target of assay [8] is Signal transducer and activator of transcription 3 (Homo sapiens) (UniProt P40763). As to the kind of experiment: ATG_STAT3_CIS: Attagene CIS-FACTORIAL HepG2 Assay for human Signal Transducer and Activator of Transcription 3 (STAT3) (AID 2282963). The conditions noted are these: HepG2, Attagene cis-factorial STAT3 reporter transcription; actives raise or lower the signal. In short, it runs like this: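 Endogenous STAT3-responsive cis-element activity was read in transiently transfected HepG2 cells after 24 h treatment. Reporter transcripts were quantified via RT-PCR and capillary electrophoresis, with DMSO as negative control and bidirectional curve fitting.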
Signal transducer and activator of transcription 3 (Homo sapiens), sequence (P40763 whole entry, looked up): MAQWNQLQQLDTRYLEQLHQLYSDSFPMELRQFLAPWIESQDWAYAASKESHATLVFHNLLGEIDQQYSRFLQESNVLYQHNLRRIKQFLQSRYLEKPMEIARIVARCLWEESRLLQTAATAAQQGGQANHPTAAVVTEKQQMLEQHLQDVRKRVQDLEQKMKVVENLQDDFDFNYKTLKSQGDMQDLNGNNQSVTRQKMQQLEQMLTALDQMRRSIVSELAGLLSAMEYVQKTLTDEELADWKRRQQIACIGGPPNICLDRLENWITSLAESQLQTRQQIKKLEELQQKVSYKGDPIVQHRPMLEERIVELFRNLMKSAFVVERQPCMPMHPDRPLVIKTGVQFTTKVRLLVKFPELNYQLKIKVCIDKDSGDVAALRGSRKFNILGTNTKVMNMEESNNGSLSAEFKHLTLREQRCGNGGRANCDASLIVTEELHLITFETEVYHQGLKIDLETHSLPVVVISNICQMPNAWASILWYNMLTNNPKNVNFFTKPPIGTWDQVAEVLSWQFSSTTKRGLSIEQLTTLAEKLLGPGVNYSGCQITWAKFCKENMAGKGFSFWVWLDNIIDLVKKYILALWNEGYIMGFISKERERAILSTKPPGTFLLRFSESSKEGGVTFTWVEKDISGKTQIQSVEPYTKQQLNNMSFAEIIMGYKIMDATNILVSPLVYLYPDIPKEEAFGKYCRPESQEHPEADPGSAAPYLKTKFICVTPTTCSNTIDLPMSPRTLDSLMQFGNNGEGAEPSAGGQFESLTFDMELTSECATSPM

Assay [9] is described as follows: ATG_TA_CIS: Attagene CIS-FACTORIAL HepG2 Assay for human TA Basal Promoter (AID 2282964). The conditions noted are these: HepG2 Attagene CIS-factorial TA basal promoter reporter; actives raise or lower the signal. In a few lines:
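Fluorescence from labelled RT-PCR reporter fragments, separated by capillary electrophoresis, gives the signal. Cells: HepG2 transiently carrying multiple reporter units, 24 h chemical dosing. Gain or loss relative to DMSO.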

Assay [10] in a line: ATG_TCF_b_cat_CIS: Attagene CIS-FACTORIAL HepG2 Assay for human T-Cell-Factor with beta-catenin (TCF/b-cat) (AID 2282965). The conditions noted are these: HepG2 TCF/beta-catenin cis-reporter transcription, actives raise or lower the signal. In a few lines: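 Endogenous TCF/LEF activity read as reporter transcript level via RT-PCR and capillary electrophoresis fluorescence in transfected HepG2, 24 h exposure; gain or loss of signal fitted against DMSO controls.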

Assay [11] can be described thus: ATG_TAL_CIS: Attagene CIS-FACTORIAL HepG2 Assay for human TAL Basal Promoter (AID 2282966).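 Note: background control endpoint measuring basal TAL promoter reporter mRNA not a specific factor.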 The conditions noted are these: HepG2 Attagene cis-factorial TAL promoter reporter; actives raise or lower the signal. In a few lines:
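Fluorescence of labelled reporter cDNA fragments, resolved by capillary electrophoresis, gave the readout. Human HepG2 liver cells carried transiently transfected cis-element reporter units and were treated for 24 hours; activity was fitted bidirectionally against DMSO.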

A short description of assay [12]: ATG_TGFb_CIS: Attagene CIS-FACTORIAL HepG2 Assay for human Transforming Growth Factor (TGF) (AID 2282967). The conditions noted are these: HepG2 Attagene CIS TGFb reporter, mRNA transcription; actives raise or lower the signal. In a few lines: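 Bidirectional fitting relative to DMSO gave the endpoint. Underlying data: reporter mRNA from HepG2 cells carrying transiently transfected cis-regulated reporter constructs, harvested 24 h after dosing and analyzed by RT-PCR and capillary electrophoresis.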

A short description of assay [13]: ATG_VDRE_CIS: Attagene CIS-FACTORIAL HepG2 Assay for human Vitamin D Receptor Element (VDRE) (AID 2282968). The conditions noted are these: HepG2 VDRE cis-reporter transcription, actives raise or lower the signal. In a few lines: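 Reporter mRNA induction, quantified by capillary electrophoresis of fluorescently labelled RT-PCR products, was read 24 h after dosing HepG2 cells carrying transiently transfected cis-regulated reporter units; gain or loss relative to DMSO.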

Assay [14] deals with Steroid hormone receptor ERR1 (Homo sapiens) (UniProt P11474). As to the kind of experiment: ATG_ERRa_TRANS: Attagene TRANS-FACTORIAL HepG2 Assay for human Estrogen-Related Receptor alpha (ERRa) (AID 2282971; active = hit-call score of the fitted dose curve at least 0.9, where 1 is the maximum). The conditions noted are these: HepG2 Attagene TRANS reporter, ERRa transactivation. In short, it runs like this: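 Reporter transcript induction was quantified by RT-PCR and capillary electrophoresis of FAM-labelled, HpaI-cut products after 24 h treatment of HepG2 cells carrying transiently transfected GAL4-UAS reporter units and an exogenous ERRa-Gal4 fusion; activity scored as increase over DMSO.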
Steroid hormone receptor ERR1 (Homo sapiens), sequence (P11474 whole entry, looked up, the tested form may be a part): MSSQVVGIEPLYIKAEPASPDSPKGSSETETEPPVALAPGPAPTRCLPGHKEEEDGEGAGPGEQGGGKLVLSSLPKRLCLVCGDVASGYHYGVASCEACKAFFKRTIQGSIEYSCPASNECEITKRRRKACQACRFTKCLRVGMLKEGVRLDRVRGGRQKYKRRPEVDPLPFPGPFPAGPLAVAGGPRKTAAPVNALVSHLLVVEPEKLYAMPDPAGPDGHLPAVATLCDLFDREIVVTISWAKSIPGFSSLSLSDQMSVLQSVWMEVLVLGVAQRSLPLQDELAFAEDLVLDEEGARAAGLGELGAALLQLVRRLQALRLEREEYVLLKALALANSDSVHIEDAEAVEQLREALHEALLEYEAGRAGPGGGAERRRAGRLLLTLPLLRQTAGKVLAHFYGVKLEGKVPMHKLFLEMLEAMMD

Assay [15] deals with X-box-binding protein 1 (Homo sapiens) (UniProt P17861). Description: ATG_Xbp1_CIS: Attagene CIS-FACTORIAL HepG2 Assay for human X-box Binding Protein 1 (XBP1) (AID 2282972). The conditions noted are these: HepG2 XBP1 cis-element reporter, Attagene multiplex; actives raise or lower the signal. In short, it runs like this: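 HepG2 cells transiently transfected with multiple cis-element reporter units report endogenous TF activity; 24 h exposure, then reporter mRNA measured by RT-PCR, 6-FAM labelling, HpaI digestion and capillary electrophoresis. Bidirectional fitting versus DMSO.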
X-box-binding protein 1 (Homo sapiens), sequence (P17861 whole entry, looked up): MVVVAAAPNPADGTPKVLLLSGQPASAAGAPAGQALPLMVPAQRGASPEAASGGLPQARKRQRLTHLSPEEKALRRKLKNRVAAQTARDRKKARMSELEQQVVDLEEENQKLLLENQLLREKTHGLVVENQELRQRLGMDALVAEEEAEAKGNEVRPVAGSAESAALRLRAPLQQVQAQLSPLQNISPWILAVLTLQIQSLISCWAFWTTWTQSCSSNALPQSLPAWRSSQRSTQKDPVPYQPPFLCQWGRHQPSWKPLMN

In assay [16] the target is Androgen receptor (Homo sapiens) (UniProt P10275). As to the kind of experiment: ATG_AR_TRANS: Attagene TRANS-FACTORIAL HepG2 Assay for human Androgen Receptor (AR) (AID 2282973; active = hit-call score of the fitted dose curve at least 0.9, where 1 is the maximum). The conditions noted are these: HepG2 Attagene TRANS-FACTORIAL AR reporter transcription. In a few lines:
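Steps: transfect HepG2 with multiple GAL4-UAS reporter transcription units (TRANS format, exogenous NR-Gal4 protein); dose 24 h; isolate RNA, reverse-transcribe, PCR-amplify, FAM-label, HpaI-digest; resolve by capillary electrophoresis. Positive direction vs DMSO.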

The nature of assay [17]: ATG_Sox_CIS: Attagene CIS-FACTORIAL HepG2 Assay for human SRY-box transcription factor (SOX) (AID 2282960). The conditions noted are these: HepG2 Attagene cis-factorial SOX reporter, mRNA; actives raise or lower the signal. In a few lines:
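HepG2 cells transiently transfected with multiple cis-regulated reporter units, then dosed for 24 h. Reporter mRNA quantified by RT-PCR, fluorescent labelling, HpaI digestion and capillary electrophoresis; bidirectional fit versus DMSO.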

Assay [18] has as its target Nuclear receptor subfamily 1 group I member 3 (Homo sapiens) (UniProt Q14994). Description: ATG_CAR_TRANS: Attagene TRANS-FACTORIAL HepG2 Assay for human Constitutive Androstane Receptor (CAR) (AID 2282969; active = hit-call score of the fitted dose curve at least 0.9, where 1 is the maximum;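 note: activators raise reporter mRNA above DMSO so AC50 marks induction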). The conditions noted are these: HepG2 Attagene TRANS-FACTORIAL CAR reporter. In a few lines:
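Readout is reporter mRNA induction, quantified by fluorescent primer extension and capillary electrophoresis after RT-PCR. Cells were HepG2 transiently carrying chimeric NR-Gal4 constructs with GAL4-UAS reporters, treated for 24 h; activity scored upward from DMSO.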

In assay [19] the target is Estrogen receptor (Homo sapiens) (UniProt P03372). As to the kind of experiment: ATG_ERa_TRANS: Attagene TRANS-FACTORIAL HepG2 Assay for human Estrogen Receptor alpha (ERa) (AID 2282970; active = hit-call score of the fitted dose curve at least 0.9, where 1 is the maximum). The conditions noted are these: HepG2 Attagene TRANS ERa GAL4 reporter, mRNA. In short, it runs like this: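 Human liver HepG2, transient transfection of multiple GAL4-UAS reporter units; TRANS format (exogenous NR-Gal4 chimera). 24 h dosing. Readout: reporter mRNA, RT-PCR, 6-FAM primer extension, HpaI digest, capillary electrophoresis. Positive direction vs DMSO.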
Estrogen receptor (Homo sapiens), sequence (P03372 whole entry, looked up, the tested form may be a part): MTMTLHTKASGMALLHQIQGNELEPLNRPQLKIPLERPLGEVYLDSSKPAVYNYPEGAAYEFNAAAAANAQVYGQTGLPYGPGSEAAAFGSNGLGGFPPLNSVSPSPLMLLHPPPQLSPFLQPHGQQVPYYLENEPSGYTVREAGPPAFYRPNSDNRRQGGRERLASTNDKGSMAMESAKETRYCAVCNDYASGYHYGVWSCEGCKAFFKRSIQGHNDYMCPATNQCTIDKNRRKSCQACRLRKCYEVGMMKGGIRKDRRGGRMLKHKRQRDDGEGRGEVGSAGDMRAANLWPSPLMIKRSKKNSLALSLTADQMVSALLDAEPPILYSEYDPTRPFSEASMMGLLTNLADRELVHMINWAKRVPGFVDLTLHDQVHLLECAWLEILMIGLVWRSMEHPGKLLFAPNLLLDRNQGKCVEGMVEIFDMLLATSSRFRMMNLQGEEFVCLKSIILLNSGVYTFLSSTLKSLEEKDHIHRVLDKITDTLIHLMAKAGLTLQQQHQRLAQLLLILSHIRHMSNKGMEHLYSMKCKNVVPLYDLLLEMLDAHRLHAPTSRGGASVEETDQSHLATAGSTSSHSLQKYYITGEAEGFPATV

Assay [20] can be described thus: ATG_M_19_TRANS: Attagene TRANS-FACTORIAL HepG2 Assay for M19 Transcription Factor (Internal Marker) (AID 2282974; active = hit-call score of the fitted dose curve at least 0.9, where 1 is the maximum). The conditions noted are these: HepG2 Attagene TRANS-FACTORIAL M19 internal marker reporter. In short, it runs like this: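 HepG2 transiently transfected with GAL4-UAS multiplex reporter constructs, exposed 24 h; reporter RNA quantified by RT-PCR, 6-FAM labeling, HpaI digestion and capillary electrophoresis; internal background marker fitted upward versus DMSO.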

Paired box protein Pax-6 (Homo sapiens), sequence (P26367 whole entry, looked up): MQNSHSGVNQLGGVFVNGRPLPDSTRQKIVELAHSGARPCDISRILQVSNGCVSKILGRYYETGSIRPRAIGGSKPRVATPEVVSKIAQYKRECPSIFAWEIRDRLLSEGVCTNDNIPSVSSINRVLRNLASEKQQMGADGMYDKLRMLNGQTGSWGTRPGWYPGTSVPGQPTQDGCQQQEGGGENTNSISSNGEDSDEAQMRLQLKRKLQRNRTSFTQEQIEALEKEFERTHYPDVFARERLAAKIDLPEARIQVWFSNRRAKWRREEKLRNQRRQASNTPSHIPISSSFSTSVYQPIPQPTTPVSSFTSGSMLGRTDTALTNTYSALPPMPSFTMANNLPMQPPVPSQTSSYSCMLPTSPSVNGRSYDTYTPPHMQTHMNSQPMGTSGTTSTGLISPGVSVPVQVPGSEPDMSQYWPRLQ
Transcription factor Sp1 (Homo sapiens), sequence (P08047 whole entry, looked up): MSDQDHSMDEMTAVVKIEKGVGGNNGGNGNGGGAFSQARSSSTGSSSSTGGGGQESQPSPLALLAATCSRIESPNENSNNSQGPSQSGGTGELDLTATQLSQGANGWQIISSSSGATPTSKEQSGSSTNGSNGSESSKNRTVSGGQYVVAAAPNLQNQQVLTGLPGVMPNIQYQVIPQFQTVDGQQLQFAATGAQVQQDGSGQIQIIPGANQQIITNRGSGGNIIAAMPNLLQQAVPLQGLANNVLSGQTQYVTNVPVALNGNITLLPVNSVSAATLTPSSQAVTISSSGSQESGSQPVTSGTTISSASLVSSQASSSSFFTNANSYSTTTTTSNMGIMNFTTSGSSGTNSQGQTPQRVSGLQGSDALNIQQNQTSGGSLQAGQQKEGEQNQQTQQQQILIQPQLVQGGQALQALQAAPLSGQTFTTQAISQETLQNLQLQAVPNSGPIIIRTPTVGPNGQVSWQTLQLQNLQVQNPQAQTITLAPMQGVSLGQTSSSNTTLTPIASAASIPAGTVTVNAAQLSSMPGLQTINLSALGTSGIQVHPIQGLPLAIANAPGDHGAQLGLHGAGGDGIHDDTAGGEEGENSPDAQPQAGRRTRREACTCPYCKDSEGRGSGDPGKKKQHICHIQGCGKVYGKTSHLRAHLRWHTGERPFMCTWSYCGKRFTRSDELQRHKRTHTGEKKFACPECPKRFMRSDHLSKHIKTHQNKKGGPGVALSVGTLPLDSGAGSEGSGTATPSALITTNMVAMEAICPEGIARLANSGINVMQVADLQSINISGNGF
Androgen receptor (Homo sapiens), sequence (P10275 whole entry, looked up, the tested form may be a part): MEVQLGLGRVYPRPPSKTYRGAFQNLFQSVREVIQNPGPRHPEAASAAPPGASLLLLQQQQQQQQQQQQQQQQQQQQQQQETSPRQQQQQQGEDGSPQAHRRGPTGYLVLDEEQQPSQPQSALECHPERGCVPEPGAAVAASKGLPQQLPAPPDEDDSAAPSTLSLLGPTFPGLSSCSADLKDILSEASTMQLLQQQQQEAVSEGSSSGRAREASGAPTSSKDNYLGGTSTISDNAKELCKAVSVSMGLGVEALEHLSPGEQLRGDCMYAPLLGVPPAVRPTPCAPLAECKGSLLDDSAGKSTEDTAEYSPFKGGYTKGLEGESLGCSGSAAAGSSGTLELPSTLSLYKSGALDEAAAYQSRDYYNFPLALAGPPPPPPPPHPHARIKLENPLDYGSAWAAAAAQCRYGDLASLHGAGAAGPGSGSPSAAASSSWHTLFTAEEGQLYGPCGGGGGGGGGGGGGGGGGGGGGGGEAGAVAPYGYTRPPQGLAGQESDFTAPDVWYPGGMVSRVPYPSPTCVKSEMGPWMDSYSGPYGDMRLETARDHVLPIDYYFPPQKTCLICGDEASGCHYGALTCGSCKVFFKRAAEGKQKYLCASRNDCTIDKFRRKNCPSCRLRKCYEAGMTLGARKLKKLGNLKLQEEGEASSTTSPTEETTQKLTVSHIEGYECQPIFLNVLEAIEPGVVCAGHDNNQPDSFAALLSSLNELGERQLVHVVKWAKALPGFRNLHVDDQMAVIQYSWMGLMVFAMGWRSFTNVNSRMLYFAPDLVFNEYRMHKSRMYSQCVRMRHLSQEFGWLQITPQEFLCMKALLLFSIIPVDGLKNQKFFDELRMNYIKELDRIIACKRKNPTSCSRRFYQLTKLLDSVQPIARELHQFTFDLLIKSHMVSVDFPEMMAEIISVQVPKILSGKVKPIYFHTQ
Nuclear receptor subfamily 1 group I member 3 (Homo sapiens), sequence (Q14994 whole entry, looked up, the tested form may be a part): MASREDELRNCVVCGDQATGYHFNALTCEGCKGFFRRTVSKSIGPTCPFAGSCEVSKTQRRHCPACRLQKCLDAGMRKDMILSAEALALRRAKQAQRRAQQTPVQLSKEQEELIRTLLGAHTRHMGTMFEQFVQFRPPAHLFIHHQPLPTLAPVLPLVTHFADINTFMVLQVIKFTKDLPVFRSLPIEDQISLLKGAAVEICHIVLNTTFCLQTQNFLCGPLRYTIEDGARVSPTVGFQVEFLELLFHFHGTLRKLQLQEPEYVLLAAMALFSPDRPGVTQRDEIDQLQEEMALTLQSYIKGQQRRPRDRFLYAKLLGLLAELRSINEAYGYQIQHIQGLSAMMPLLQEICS

For the compound `COP(=O)(CCC(=O)NCO)OC`, the outcome in [1], in [2], in assay [3], in [4], in [5] and in assay [6] was inactive. Moreover, the result in assay [7], in assay [8], in assay [9], in assay [10], in assay [11] and in assay [12] was inactive. In addition, the compound was classed as inactive in [13], in assay [14], in assay [15] and in assay [16].

Turning to `CO/N=C(/C(=O)OC)c1ccccc1COc1ccccc1C`, the outcome in [1], in assay [17], in assay [6], in [7], in assay [8] and in [9] was inactive. Further, the compound was called inactive in assay [10], in assay [11], in assay [12], in [18] and in assay [16]. For the same compound, the AC50 (commonly the midpoint of the concentration-response curve, whichever way the signal moves) was 70.1 µM (active) in assay [2]; 4.57 µM (active) in [3]; 36.5 µM (active) in [5]; 13 µM (active) in assay [13]; 2.6 µM (active) in assay [19]; 35.2 µM (active) in assay [15].

Regarding `Cc1ccc([N+](=O)[O-])cc1C`, the outcome in assay [1], in [2], in [3], in [4], in assay [5] and in assay [6] was inactive. The outcome in assay [7], in [8], in [9], in assay [10], in assay [11] and in assay [12] was inactive. For the same compound, the result in assay [13], in assay [19], in assay [15] and in assay [20] was inactive.

With `O=C(O)C(F)(F)C(F)(F)C(=O)O`, the compound was classed as inactive in [2], in [3], in assay [4], in assay [5], in assay [17] and in assay [6]. Further, the result in assay [7], in [8], in assay [9], in [10], in assay [11] and in assay [12] was inactive. Further, the result in [13], in assay [18], in [19], in [15] and in [20] was inactive.

The values above are taken from PubChem BioAssay (EPA / NIEHS).
